Screens (PubChem)
Most compounds without a hit are left out; they make up all but 9.3% or so of the library.
ELG1 genotoxic – inducers of genotoxicity in HEK293T ELG1-luciferase cells. Potency, µM (top dose mostly 46 µM), for inactives: at the top dose activity change, positive = activation, most hits filed as activators. HEK293T ELG1-luciferase reporter, luminescence, 16 h. 330,000 tested, 1.3% active; also: % of control where 0% means no effect; nearly all actives have a fitted effect of over 60% in size
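Genotoxicity was scored as increased ELG1-luciferase reporter signal, measured by ONE-Glo luminescence (30 min, room temperature). Compound or vehicle exposure of the HEK293T reporter cells lasted 16 hr at 37°C.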
Rab9 promoter act – activates the Rab9 promoter. 320,000 tested, 2.8% active. Huh7 Rab9 promoter-luciferase reporter, luminescence, 24 h. Potency, µM (top dose mostly 9.22 µM), for the others: at the highest dose activation, negative = inhibition, most hits filed as activators. AID 485297; also: % of control where 0% means no effect; nearly all actives have a fitted effect of over 60% in size
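Using Huh7 cells stably transfected with Rab9 promoter–luciferase, compounds were incubated 24 h at 37 °C, 5% CO2; luciferase luminescence was read 10 min after reagent addition.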
ELG1 DNA repair – inhibitors of ELG1-dependent DNA repair in HEK293T cells | AID 504467 | HEK293T ELG1-luciferase reporter, luminescence, 16 h; DNA damage induced by 5-fluorouridine | 330,000 tested, 2.3% active | Potency, µM (top dose mostly 46.1 µM), inactives show at the highest dose activity change, negative = inhibition, most hits filed as inhibitors; also: % is scaled to controls: 0 for no effect and ±100 for the full control effect; nearly all actives have a fitted effect of over 55% in size
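Reporter activity after DNA damage by 5-fluorouridine is monitored. Compound-treated cells incubate 16 hr at 37 °C, then ONE-Glo is added for 30 min before luminescence reading.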
FLuc counter – firefly luciferase modulation, counter-screen for miR-21 project | P08659 | purified FLuc, Km substrates, luminescence inhibition | 360,000 tested, 6.9% active | AID 588342 | Potency, µM (series often up to 57.5 µM), for inactives: top-dose activity change, negative = inhibition, most hits filed as inhibitors;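 also: plate controls were vehicle for no effect and reference inhibitor for full effect; nearly all actives have a fitted effect of over 55% in size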
Target sequence (P08659 whole entry, looked up): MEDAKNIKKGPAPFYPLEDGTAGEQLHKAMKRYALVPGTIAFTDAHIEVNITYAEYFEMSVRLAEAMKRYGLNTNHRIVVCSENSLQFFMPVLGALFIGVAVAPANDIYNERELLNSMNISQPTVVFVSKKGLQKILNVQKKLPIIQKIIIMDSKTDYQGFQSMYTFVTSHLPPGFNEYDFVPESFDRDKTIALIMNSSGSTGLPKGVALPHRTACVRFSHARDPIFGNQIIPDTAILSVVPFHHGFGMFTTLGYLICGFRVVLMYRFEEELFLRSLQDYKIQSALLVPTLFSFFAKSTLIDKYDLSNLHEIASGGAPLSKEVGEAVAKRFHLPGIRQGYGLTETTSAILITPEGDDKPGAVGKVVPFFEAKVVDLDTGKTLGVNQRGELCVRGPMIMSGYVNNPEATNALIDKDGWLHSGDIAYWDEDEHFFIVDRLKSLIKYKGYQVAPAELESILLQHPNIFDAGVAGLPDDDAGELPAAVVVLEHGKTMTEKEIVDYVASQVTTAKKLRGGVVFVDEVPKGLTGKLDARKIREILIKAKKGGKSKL
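Biochemical qHTS of compounds, final roughly 60 µM downward over six points, against 10 nM purified firefly luciferase using Km concentrations of substrates (10 uM D-luciferin, 10 uM ATP) in Tris acetate pH 7.5 buffer; luminescence output.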
SMN2 splice enh – SMN2 splice variant enhancement. 210,000 tested, 2.8% active. HEK293 SMN2-luciferase splicing reporter, luminescence, 30-36 h. Potency, µM (top dose mostly 46.1 µM), for the others: top-dose activity change, positive = activation, usual class: activators; also: % of control where 0% means no effect; nearly all actives have a fitted effect of over 55% in size
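HEK293 cells carry an SMN2 minigene-luciferase reporter in which exon 7 inclusion puts luciferase in frame. Cells were seeded at 2000 cells/well, attached for 10-12 hours, then exposed to compounds for 30-36 hours at 37C before ONE-Glo luminescence.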
NPC1 prom act – NPC1 promoter activation. Huh7 NPC1 promoter luciferase reporter, 24 h. Potency, µM (doses to about 9.22 µM), for inactives: at the highest dose activation, hits mostly activators. 320,000 tested, 2.4% active; also: % of control where 0% means no effect; nearly all actives have a fitted effect of over 60% in size
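In 1536-well qHTS, Huh7 cells harboring an NPC1 promoter–luciferase construct received compound for 24 h; activation was quantified by luminescence following luciferase reagent addition.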
An asterisk follows results filed as active; u = inconclusive; x = no result shown; [ ] = dose if it differs, or a comment. Calls follow the shape of the dose curve; as a rule, active = well fitted curve in the direction sought with a large enough effect; inconclusive = small, poorly fitted or top-dose-only effect, or another doubt; inactive = no such curve, though single readings can be large; an effect the other way counts as inactive or inconclusive. Potency is read from the fitted curve at half-maximal effect.

SMILES | ELG1 genotoxic | Rab9 promoter act | ELG1 DNA repair | FLuc counter | SMN2 splice enh | NPC1 prom act
O=C(COc1ccccc1[N+](=O)[O-])Nc1cccnc1 | u | u | u | u | x | 28.8%
CCOC(=O)Nc1ccc(NC(=O)c2ccccc2F)cc1 | u | 3.55µM* | u | u | u | u
O=c1cc2oc3cc(O)c(O)cc3c(-c3ccccc3O)c-2cc1O | -3.6% | -9.8% | u | u | x | -4.3%
CCN(C(=O)COC(=O)CNC(=O)c1sc2ccccc2c1Cl)C1CCCCC1 | 2.3% | 3.3% | 14.2% | 12µM* | x | -3.6%
COc1cccc(NC(=O)CCc2c(C)nc3nc(CNC(=O)c4cccc(F)c4)nn3c2C)c1 | -6.7% | -2.5% | -11.3% | -3.0% | 0.4% | 1.8%
Cc1n[nH]c(C)c1S(=O)(=O)N(CC(=O)NCc1ccccc1Cl)c1ccc(C(C)C)cc1 | x | x | x | -18.6% | -5.4% | x
COc1cc(/C=C(\C#N)C(=O)Nc2ccccc2C(=O)O)cc(Cl)c1OC | -0.4% | -0.6% | -20.7% | 26.9µM* | 1.6% | -8.6%
O=C(COC(=O)c1cc(=O)[nH]c2ccccc12)c1ccccc1 | -7.6% | -0.5% | -5.9% | 2.69µM* | 5.0% | -0.3%
CCc1nn2c(=O)cc(COC(=O)c3cccc(NC(=O)COc4ccccc4)c3)nc2s1 | x | x | x | 5.6% | x | x
Cc1c(NC(=O)c2ccc(Br)o2)cccc1C(=O)O | u | 2.51µM* | u | 21.3µM* | u | u
O=C(Nc1nc2ccccc2s1)c1ccc(Cl)s1 | 1.16µM* | u | u | 1.9µM* | 6.31µM* | 1µM*
Cc1ccc(O)c(Nc2ncnc3ccc([N+](=O)[O-])cc23)c1 | -20.3% | 4.5% | 13µM* | 0.7% | x | 19.7%
O=C(c1cccc(F)c1)N1CCC2(CCN(Cc3cc(C(F)(F)F)cc(C(F)(F)F)c3)CC2)CC1 | x | x | x | x | -15.8% | x
CCc1cc2c(=O)c(-c3ccc4c(c3)OCCO4)coc2cc1OC(=O)c1ccco1 | 1.46µM* | 2µM* | u | 1.07µM* | u | 1.78µM*
CCn1c(C)nc2cc(C(=O)N/N=C(\C)c3ccc(OC)cc3O)ccc21 | -0.3% | -25.3% | 7.3µM* | u | -84.5% | -34.1%
Nc1c(C(=O)Nc2ccccc2F)sc2nc(-c3ccco3)ccc12 | u | u | u | u | -19.4% | u
COc1ccc(-c2cc(-c3ccccc3O)[nH]n2)cc1 | u | 3.16µM* | u | 0.849µM* | x | 1.78µM*
COc1ccc(N2C(=O)C(Cl)=C(NCc3ccccc3)C2=O)cc1 | 11.9% | 6.0% | 24.9% | 21.3µM* | -0.3% | -0.9%
O=C(CSc1nnc(-c2ccccc2O)o1)N1CCCCC1 | u | 25.6% | u | 10.7µM* | x | 23.9%
O=C(CCl)Nc1ccc2c(c1)OCO2 | -10.0% | -9.5% | 7.8% | -7.4% | -59.0% | -9.5%
O=c1cc(-c2ccc3c(c2)OCO3)oc2ccccc12 | 9.2µM* | 3.55µM* | u | u | 12.6µM* | 3.16µM*
Cc1ccc2nc(NC(=O)[C@H](C)N3C(=O)C4CC=CCC4C3=O)sc2c1 (some centres not stated) | 5.2% | -20.8% | u | 16.9µM* | 20.9% | -14.1%
COc1cccc(C(=O)Nc2ccc3c(c2)C(=O)N(CC2CCCO2)C3=O)c1 (configuration not stated) | -8.8% | 24.7% | u | 9.53µM* | x | 23.3%
CC(=O)N1Cc2ccccc2CC1C(=O)NCc1ccccc1F (configuration not stated) | -1.9% | -0.7% | 14.1% | 0.1% | x | -0.3%
COC(=O)c1cc2oc3ccccc3c2n1Cc1nc(-c2cccc(C)c2)oc1C | x | x | x | -9.3% | -0.2% | x
SMILES | ELG1 genotoxic | Rab9 promoter act | ELG1 DNA repair | FLuc counter | SMN2 splice enh | NPC1 prom act
CN(Cc1ccon1)Cc1cn(C)nc1-c1cccc(Cl)c1 | u | u | u | 5.36µM* | x | u
S=C(NCCc1ccccc1)Nc1cnc2ccccc2c1 | u | u | u | 26.9µM* | u | 25.4%
Cc1csc(-c2coc3cc(O)cc(C)c3c2=O)n1 | 20.6µM* | u | u | 9.53µM* | u | u
Nc1c(-c2ccccc2)cnn1-c1ccc(C(=O)O)cc1 | u | 0.316µM* | u | 1.69µM* | 3.16µM* | u
CC(=O)c1ccc(N2CCN(S(=O)(=O)c3c(C(=O)N4CCCC4)c(C)n(C)c3C)CC2)cc1 | 7.1% | 2.8% | u | -4.6% | x | -1.8%
NNC(=O)c1ccc(Cn2cc(Cl)cn2)cc1 | 0.4% | -3.5% | u | -0.1% | -3.4% | -0.2%
CCN(C(=O)c1cccc(S(=O)(=O)N2CCc3ccccc32)c1)C1CCS(=O)(=O)C1 (configuration not stated) | -0.3% | -1.0% | -1.3% | x | x | 0.6%
CC(C)(C)C(=O)/C(=C\c1ccc([N+](=O)[O-])cc1)n1cncn1 | -11.7% | -34.8% | 11.6µM* | -16.1% | -114.2% | -32.5%
COc1ccc(N(C)C(=O)c2nc(-c3cccc(F)c3)n3c2CCCCC3)c(OC)c1 | x | x | x | 0.3% | x | x
COc1cccc(-c2nnc3n2N=C(c2cc(OC)ccc2OC)CS3)c1 | -6.4% | 0.7% | 18.4µM* | -6.9% | 10.5% | 2.7%
COc1cccc(/C=N/Nc2nc(C)cc(=O)[nH]2)c1OC | 10.2% | 14.5% | u | u | x | 25.9%
COC(=O)c1ccc(CSc2nc3c([nH]c4ccccc43)c(=O)n2-c2cccc(OC)c2)o1 | x | x | x | 0.2% | x | x
CC(C(=O)Nc1ccc(F)c(F)c1)N1CCN(C)CC1 (configuration not stated) | 0.2% | -3.1%[1.84 µM] | -7.9% | 4.8% | x | -2.4%
Cn1c(=O)n(C)c2cc(NS(=O)(=O)c3ccc(Cl)cc3)c(NCc3ccccc3)cc21 | x | x | x | 15.1µM* | 7.1% | x
CCN(CC)S(=O)(=O)c1ccc(NC(=O)Cn2ncc3c([nH]c4ccccc43)c2=O)cc1 | x | x | x | -16.5% | x | x
